Reference: the supplement of paper PMC10849652
Of roughly 7,900 targets only a part is listed; those with a hit were picked by preference. About 0.6% of all pairs of compound and target were hits.

Experiments:
Assay in all cases: log2 fold change, soluble protein after heating vs DMSO (PISA); higher = thermal stabilisation; K562 cells, 10 uM, 30 min; active = over 0.2 and 3.5 SD of the protein, either way, in both replicates (recomputed)
[1] = compound: CC[C@@H]1C(=O)N(C)c2cnc(Nc3ccc(C(=O)NC4CCN(C)CC4)cc3OC)nc2N1C1CCCC1
Outline: (§1)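 Soluble protein was defined as the supernatant after 21,000xg for 90 min. It came from K562 cells at 2×10^6 cells/mL given 10 μM compound for 30 min, heated in aliquots for 3 min across 48°C-58°C, pooled, and extracted in PBS with 0.5% NP-40 at 4°C, and was quantified by TMTpro 16plex LC-MS/MS with equalised channel sums. Thermal stability against control samples, from duplicates, is reported as log2 fold change.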

volasertib = compound: CC[C@@H]1C(=O)N(C)c2cnc(Nc3ccc(C(=O)N[C@H]4CC[C@H](N5CCN(CC6CC6)CC5)CC4)cc3OC)nc2N1C(C)C [volasertib]
Outline: as §1

[2] = compound: CC[C@H](C)N1C=C(C2=C(C=C(C=C21)C3=CN=C(C=C3)N4CCNCC4)C(=O)NCC5=C(C=C(NC5=O)C)C)C
Outline: as §1

epoxomicin = compound: CC[C@H](C)[C@@H](C(=O)N[C@@H]([C@@H](C)O)C(=O)N[C@@H](CC(C)C)C(=O)[C@]1(CO1)C)NC(=O)[C@H]([C@@H](C)CC)N(C)C(=O)C [epoxomicin]
Outline: as §1

[3] = compound: CCn1c(C(=O)N(C2CC2)C2CC2)cc2c3c(ncn3C)c(Nc3cc(C)n(C)n3)nc21
Outline: as §1

[4] = compound: CCn1cc(-c2ccnc3[nH]c(-c4cccc(CN(C)C)c4)cc23)c(-c2ccc(NC(=O)N(C)C)cc2)n1
Outline: as §1

[5] = compound: CN(C)CC(=O)Nc1ccc2[nH]c(=O)c3ccccc3c2c1
Outline: as §1

rosiglitazone = compound: CN(CCOC1=CC=C(C=C1)C[C@H]2C(=O)NC(=O)S2)C3=CC=CC=N3 (racemic) [rosiglitazone]
Outline: as §1

[6] = compound: CN1C2=C(C3=C1C(=O)N(N=C3)CC4=CC(=CC=C4)N)SC(=C2)S(=O)C
Outline: as §1

[7] = compound: CN1CCC(CNc2ccc3ncc(-c4cccc(OC(F)(F)F)c4)n3n2)CC1
Outline: as §1

Measured: log2 fold change

OXR1 (UniProt Q8N573)
inactive: [1] -0.052 | volasertib -0.071 | [2] 0.035 | epoxomicin -0.013 | [3] 0.006 | [4] 0.026 | [5] 0.062 | rosiglitazone 0.005 | [6] -0.033
active: [7] -0.257

MRPS18B (UniProt Q9Y676)
inactive: [1] 0.028 | volasertib -0.039 | [2] 0.09 | epoxomicin 0.042 | [3] -0.075 | [4] -0.021 | [5] 0.041 | rosiglitazone -0.069 | [6] -0.01 | [7] -0.087

OXSM (UniProt Q9NWU1)
inactive: [1] -0.063 | volasertib -0.017 | [2] -0.022 | epoxomicin 0.018 | [3] -0.048 | [4] -0.003 | [5] -0.005 | rosiglitazone 0.02 | [6] -0.025 | [7] 0.058

MIS12 (UniProt Q9H081)
inactive: [1] -0.072 | [2] 0.012 | epoxomicin 0.026 | [3] -0.034 | [4] -0.007 | [5] 0.055 | rosiglitazone 0.04 | [6] -0.107 | [7] -0.039
active: volasertib -0.36

MRPS9 (UniProt P82933)
inactive: [1] 0.094 | volasertib 0.109 | [2] 0.076 | epoxomicin -0.009 | [3] -0.082 | [4] 0.027 | [5] -0.004 | rosiglitazone 0.012 | [6] 0.071 | [7] 0.001

OAT (UniProt P04181)
inactive: [1] 0.049 | volasertib 0.1 | [2] 0.021 | epoxomicin 0.043 | [3] -0.041 | [4] -0.1 | [5] 0.004 | rosiglitazone -0.006 | [6] -0.102 | [7] -0.164

NSMCE4A (UniProt Q9NXX6)
inactive: [1] 0.069 | volasertib 0.053 | [2] 0.103 | epoxomicin -0.02 | [3] 0.112 | [4] -0.251 | [5] -0.13 | rosiglitazone 0.057 | [6] -0.33 | [7] -0.009

NISCH (UniProt Q9Y2I1)
inactive: [1] -0.349 | [2] 0.025 | epoxomicin 0.05 | [3] -0.252 | [4] -0.121 | [5] 0.02 | rosiglitazone 0.103 | [6] 0.086
active: volasertib -0.487 | [7] -0.518

MOV10 (UniProt Q9HCE1)
UniProt Q9HCE1, sequence (Q9HCE1 whole entry, looked up): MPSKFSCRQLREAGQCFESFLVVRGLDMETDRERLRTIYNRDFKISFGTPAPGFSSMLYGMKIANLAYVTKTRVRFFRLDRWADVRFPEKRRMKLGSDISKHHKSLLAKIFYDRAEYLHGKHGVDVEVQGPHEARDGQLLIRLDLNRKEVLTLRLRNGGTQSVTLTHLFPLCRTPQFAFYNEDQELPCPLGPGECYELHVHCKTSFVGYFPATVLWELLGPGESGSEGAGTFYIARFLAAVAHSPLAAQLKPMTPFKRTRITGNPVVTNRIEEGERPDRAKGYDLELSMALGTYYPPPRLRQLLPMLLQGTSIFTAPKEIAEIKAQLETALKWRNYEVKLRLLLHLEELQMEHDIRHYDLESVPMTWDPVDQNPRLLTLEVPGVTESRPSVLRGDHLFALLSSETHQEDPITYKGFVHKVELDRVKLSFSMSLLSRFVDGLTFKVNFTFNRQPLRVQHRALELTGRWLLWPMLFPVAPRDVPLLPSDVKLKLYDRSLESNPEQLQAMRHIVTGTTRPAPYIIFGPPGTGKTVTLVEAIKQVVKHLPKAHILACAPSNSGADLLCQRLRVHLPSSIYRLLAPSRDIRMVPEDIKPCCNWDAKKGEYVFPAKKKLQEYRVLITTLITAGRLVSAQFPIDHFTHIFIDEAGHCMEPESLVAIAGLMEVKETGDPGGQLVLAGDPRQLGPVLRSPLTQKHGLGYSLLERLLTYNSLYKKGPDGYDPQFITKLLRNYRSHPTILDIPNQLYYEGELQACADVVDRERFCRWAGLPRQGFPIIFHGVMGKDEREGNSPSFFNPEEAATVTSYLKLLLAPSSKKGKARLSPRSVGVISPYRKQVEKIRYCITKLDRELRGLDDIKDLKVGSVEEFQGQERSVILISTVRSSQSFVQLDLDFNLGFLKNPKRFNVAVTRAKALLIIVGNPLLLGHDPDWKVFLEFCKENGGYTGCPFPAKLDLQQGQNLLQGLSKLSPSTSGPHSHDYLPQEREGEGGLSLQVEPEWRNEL
inactive: [1] 0.199 | volasertib 0.195 | [2] -0.029 | epoxomicin -0.156 | [3] 0.029 | [4] 0.158 | [5] -0.061 | rosiglitazone -0.044 | [6] 0.185 | [7] 0.331

MRPS6 (UniProt P82932)
inactive: [1] -0.015 | volasertib -0.045 | [2] 0.03 | epoxomicin -0.012 | [3] -0.06 | [4] -0.067 | [5] 0.09 | rosiglitazone 0.072 | [6] -0.021 | [7] 0.027

NFATC2 (UniProt Q13469)
UniProt Q13469, sequence (Q13469 whole entry, looked up): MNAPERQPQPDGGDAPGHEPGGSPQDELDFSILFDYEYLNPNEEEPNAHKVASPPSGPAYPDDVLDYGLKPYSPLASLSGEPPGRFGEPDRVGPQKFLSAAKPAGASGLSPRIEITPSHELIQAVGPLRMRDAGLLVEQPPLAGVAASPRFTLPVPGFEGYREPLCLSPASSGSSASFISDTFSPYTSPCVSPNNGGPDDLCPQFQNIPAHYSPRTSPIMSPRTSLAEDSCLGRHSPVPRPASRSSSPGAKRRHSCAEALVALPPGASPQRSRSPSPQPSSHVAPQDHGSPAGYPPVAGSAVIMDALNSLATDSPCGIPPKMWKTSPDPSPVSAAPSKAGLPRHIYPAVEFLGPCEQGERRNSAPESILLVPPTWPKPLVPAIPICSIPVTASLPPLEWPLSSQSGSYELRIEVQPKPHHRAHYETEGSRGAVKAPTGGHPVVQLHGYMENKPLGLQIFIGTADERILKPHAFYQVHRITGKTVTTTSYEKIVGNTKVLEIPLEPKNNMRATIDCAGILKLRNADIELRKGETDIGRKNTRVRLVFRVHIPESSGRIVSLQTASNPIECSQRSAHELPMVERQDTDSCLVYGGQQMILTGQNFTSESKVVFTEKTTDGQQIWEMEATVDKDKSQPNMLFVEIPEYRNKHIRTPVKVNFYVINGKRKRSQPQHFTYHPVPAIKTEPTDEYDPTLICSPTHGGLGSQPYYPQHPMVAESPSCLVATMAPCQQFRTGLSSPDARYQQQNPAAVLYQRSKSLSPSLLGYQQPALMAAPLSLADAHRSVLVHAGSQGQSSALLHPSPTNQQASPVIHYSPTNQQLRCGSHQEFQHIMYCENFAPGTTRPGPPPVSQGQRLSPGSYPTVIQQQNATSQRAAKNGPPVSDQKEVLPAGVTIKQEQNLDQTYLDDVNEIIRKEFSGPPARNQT
inactive: [1] -0.098 | volasertib -0.281 | [2] 0.19 | epoxomicin -0.001 | [3] 0.045 | [4] -0.197 | [5] 0.065 | rosiglitazone 0.191 | [6] 0.039 | [7] -0.102

NFE2 (UniProt Q16621)
inactive: [1] -0.136 | volasertib -0.227 | [2] 0.018 | epoxomicin 0.173 | [3] 0.012 | [4] 0.084 | [5] 0.273 | rosiglitazone 0 | [6] -0.015 | [7] -0.145

MT-ND4 (UniProt P03905)
active: [4] 0.391
inactive: [1] 0 | volasertib -0.102 | [2] -0.028 | epoxomicin 0 | [3] -0.071 | [5] -0.025 | rosiglitazone 0.159 | [6] -0.065 | [7] 0.029

P4HA2 (UniProt O15460)
UniProt O15460, sequence (O15460 whole entry, looked up): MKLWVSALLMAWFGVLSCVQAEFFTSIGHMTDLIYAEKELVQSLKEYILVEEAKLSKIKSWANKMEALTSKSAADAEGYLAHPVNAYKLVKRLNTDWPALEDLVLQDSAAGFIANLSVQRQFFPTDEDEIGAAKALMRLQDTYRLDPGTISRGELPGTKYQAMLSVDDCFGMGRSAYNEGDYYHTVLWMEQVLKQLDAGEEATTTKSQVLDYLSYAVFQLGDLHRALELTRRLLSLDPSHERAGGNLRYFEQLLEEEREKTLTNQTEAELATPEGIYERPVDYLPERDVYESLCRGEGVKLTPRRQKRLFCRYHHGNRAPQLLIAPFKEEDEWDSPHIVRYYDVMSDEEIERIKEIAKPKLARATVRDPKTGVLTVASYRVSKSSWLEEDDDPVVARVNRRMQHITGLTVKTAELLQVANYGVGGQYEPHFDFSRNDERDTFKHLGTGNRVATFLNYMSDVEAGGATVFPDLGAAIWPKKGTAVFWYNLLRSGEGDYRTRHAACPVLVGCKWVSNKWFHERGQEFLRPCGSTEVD
inactive: [1] 0.08 | volasertib -0.012 | [2] -0.006 | epoxomicin -0.257 | [3] -0.038 | [4] 0.138 | [5] -0.036 | rosiglitazone -0.126 | [6] 0.112 | [7] 0.118

ORC3 isoform 2 (UniProt Q9UBD5)
inactive: [1] -0.046 | volasertib -0.396 | [2] 0.044 | epoxomicin 0.181 | [3] -0.053 | [4] -0.017 | [5] 0.067 | rosiglitazone 0.059 | [6] -0.034 | [7] -0.376

NELFA (UniProt Q9H3P2)
UniProt Q9H3P2, sequence (Q9H3P2 whole entry, looked up): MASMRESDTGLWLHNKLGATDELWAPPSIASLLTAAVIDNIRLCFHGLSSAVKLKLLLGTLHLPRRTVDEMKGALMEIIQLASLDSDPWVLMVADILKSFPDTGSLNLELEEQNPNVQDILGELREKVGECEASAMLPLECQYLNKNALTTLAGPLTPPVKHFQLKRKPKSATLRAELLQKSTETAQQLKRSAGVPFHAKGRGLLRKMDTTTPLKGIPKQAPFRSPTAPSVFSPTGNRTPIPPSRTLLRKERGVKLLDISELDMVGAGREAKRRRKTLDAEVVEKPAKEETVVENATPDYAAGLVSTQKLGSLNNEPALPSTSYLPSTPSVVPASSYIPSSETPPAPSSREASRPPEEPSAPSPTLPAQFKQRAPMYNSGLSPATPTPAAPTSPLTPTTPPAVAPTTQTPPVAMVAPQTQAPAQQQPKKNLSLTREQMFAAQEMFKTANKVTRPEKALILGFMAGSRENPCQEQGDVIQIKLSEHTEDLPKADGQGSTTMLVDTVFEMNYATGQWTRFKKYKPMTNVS
active: volasertib -0.868
inactive: [1] -0.4 | [2] 0.341 | epoxomicin 0.053 | [3] -0.105 | [4] -0.139 | [5] 0.16 | rosiglitazone 0.048 | [6] -0.051 | [7] 0.006

NMT2 (UniProt O60551)
inactive: [1] 0.013 | volasertib -0.177 | [2] 0.039 | epoxomicin 0.01 | [3] -0.001 | [4] -0.098 | [5] -0.013 | rosiglitazone -0.056 | [6] 0.002 | [7] -0.208

MXRA7 (UniProt P84157)
inactive: [1] 0.04 | volasertib 0.08 | [2] -0.11 | epoxomicin -0.034 | [3] 0.038 | [4] -0.042 | [5] 0.124 | rosiglitazone 0.037 | [6] -0.114 | [7] 0.113

OTUD4 (UniProt Q01804)
UniProt Q01804, sequence (Q01804 whole entry, looked up): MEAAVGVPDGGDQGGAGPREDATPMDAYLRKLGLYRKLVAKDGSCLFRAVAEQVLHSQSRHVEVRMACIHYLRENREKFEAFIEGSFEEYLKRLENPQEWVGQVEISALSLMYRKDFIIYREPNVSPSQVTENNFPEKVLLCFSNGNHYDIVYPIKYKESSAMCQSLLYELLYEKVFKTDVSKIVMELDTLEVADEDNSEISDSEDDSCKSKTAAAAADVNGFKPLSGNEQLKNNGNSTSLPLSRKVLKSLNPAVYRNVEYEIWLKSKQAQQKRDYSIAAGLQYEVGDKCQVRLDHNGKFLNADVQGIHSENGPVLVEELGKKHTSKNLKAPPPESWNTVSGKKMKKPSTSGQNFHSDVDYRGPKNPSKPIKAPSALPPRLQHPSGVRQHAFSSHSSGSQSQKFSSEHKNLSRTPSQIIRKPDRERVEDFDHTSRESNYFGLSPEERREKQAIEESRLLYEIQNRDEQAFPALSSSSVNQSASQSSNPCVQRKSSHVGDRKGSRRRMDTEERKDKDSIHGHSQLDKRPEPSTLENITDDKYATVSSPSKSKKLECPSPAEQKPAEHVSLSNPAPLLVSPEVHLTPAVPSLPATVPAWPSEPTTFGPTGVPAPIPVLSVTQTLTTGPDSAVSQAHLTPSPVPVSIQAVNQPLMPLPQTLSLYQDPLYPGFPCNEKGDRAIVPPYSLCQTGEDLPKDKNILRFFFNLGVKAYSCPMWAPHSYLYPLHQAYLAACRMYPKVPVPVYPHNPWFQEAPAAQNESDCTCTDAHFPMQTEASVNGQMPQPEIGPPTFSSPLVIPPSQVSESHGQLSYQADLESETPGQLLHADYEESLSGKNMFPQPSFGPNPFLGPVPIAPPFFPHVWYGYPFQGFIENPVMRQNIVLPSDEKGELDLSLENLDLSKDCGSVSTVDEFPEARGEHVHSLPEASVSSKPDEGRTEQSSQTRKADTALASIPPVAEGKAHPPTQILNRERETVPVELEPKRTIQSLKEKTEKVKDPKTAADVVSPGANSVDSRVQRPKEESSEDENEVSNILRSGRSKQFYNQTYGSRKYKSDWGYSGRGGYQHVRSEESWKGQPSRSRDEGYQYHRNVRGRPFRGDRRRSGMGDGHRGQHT
inactive: [1] 0.078 | volasertib -0.067 | [2] 0.009 | epoxomicin -0.085 | [3] -0.016 | [4] 0.098 | [5] 0.011 | rosiglitazone -0.013 | [6] 0.041 | [7] 0.075

MRPS31 (UniProt Q92665)
inactive: [1] 0.056 | volasertib 0 | [2] 0.036 | epoxomicin -0.015 | [3] -0.036 | [4] 0.014 | [5] -0.054 | rosiglitazone -0.018 | [6] 0 | [7] 0.052

MSH6 (UniProt P52701)
active: volasertib -0.683
inactive: [1] -0.306 | [2] 0.227 | epoxomicin 0.097 | [3] -0.127 | [4] -0.089 | [5] 0.172 | rosiglitazone 0.179 | [6] -0.044 | [7] -0.261

NOP2 isoform 4 (UniProt P46087)
UniProt P46087, sequence (P46087 whole entry, looked up): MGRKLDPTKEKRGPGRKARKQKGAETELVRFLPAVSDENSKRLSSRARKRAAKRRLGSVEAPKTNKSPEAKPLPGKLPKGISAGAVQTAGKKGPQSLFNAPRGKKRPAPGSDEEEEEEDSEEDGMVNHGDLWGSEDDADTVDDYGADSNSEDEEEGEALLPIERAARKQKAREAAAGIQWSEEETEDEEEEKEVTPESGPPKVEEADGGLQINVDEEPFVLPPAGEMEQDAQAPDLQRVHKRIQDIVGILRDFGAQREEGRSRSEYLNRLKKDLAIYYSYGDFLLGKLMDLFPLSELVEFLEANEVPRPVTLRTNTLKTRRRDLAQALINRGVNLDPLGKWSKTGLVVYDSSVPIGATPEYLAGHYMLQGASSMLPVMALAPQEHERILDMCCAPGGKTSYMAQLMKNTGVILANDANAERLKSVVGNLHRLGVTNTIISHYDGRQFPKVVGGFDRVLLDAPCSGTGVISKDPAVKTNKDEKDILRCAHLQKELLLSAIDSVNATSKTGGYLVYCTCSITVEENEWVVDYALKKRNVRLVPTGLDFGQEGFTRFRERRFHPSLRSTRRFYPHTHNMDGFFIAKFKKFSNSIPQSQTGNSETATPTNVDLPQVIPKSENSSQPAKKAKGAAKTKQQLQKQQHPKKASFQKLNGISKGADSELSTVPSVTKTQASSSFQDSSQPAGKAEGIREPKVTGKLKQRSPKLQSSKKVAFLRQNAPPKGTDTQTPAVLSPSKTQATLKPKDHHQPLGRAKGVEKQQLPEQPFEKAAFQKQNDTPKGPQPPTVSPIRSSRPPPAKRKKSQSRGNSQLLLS
inactive: [1] 0.196 | volasertib 0.348 | [2] -0.03 | epoxomicin -0.328 | [3] -0.098 | [4] 0.364 | [5] -0.346 | rosiglitazone -0.056 | [6] 0.546 | [7] 0.494

NDUFS7 (UniProt O75251)
inactive: [1] -0.043 | volasertib -0.042 | [2] 0.003 | epoxomicin -0.007 | [3] -0.009 | [4] -0.005 | [5] 0.012 | rosiglitazone 0.053 | [6] -0.029
active: [7] -0.327

MRPS17 (UniProt Q9Y2R5)
inactive: [1] -0.111 | volasertib -0.018 | [2] 0.022 | epoxomicin -0.043 | [3] -0.059 | [4] 0.043 | [5] 0.069 | rosiglitazone 0.057 | [6] 0.022 | [7] -0.016

OGFR (UniProt Q9NZT2)
inactive: [1] 0.026 | volasertib -0.103 | [2] 0.167 | epoxomicin -0.076 | [3] 0.018 | [4] -0.041 | [5] 0.142 | rosiglitazone 0.007 | [6] -0.027 | [7] -0.134

NUP205 (UniProt Q92621)
active: volasertib -0.35 | [7] -0.233
inactive: [1] -0.108 | [2] 0.079 | epoxomicin -0.071 | [3] -0.036 | [4] -0.013 | [5] 0.032 | rosiglitazone 0.041 | [6] -0.041

OSTM1 (UniProt Q86WC4)
inactive: [1] -0.216 | volasertib -0.169 | [2] 0.058 | epoxomicin 0.107 | [3] -0.12 | [4] -0.215 | [5] -0.072 | rosiglitazone 0.004 | [6] 0.035 | [7] -0.064

NEU1 (UniProt Q99519)
inactive: [1] -0.184 | [2] 0.059 | epoxomicin 0.113 | [3] -0.04 | [4] 0.052 | [5] 0.012 | rosiglitazone 0.032 | [6] 0.015 | [7] -0.079
active: volasertib -0.501

NUCKS1 (UniProt Q9H1E3)
inactive: [1] -0.061 | volasertib -0.012 | [2] -0.028 | epoxomicin 0.016 | [3] 0.033 | [4] 0.014 | [5] -0.073 | rosiglitazone 0.001 | [6] -0.043 | [7] -0.083

MPP1 (UniProt Q00013)
inactive: [1] -0.039 | volasertib -0.112 | [2] 0.063 | epoxomicin 0.058 | [3] -0.025 | [4] -0.051 | [5] 0.011 | rosiglitazone 0.051 | [6] 0.043
active: [7] -0.256

NASP (UniProt P49321)
inactive: [1] -0.118 | [2] 0.049 | epoxomicin 0.046 | [3] 0.035 | [4] -0.03 | [5] 0.004 | rosiglitazone 0.029 | [6] -0.061 | [7] -0.051
active: volasertib -0.277

NUP210 (UniProt Q8TEM1)
inactive: [1] -0.001 | volasertib -0.12 | [2] 0 | epoxomicin 0.03 | [3] 0.002 | [4] -0.053 | [5] 0.03 | rosiglitazone 0.03 | [6] -0.026
active: [7] -0.348
